Data taken from PubChem BioAssay (NCATS).
Inconclusive results are not listed. A call without a number means that no potency is given here. Calls of active or inactive are those of the source. Calls come from the whole dose curve; as a rule, active = well fitted curve in the direction sought with a large enough effect; inconclusive = small, poorly fitted or top-dose-only effect, or another doubt; inactive = no such curve, though single readings can be large; an effect the other way counts as inactive or inconclusive.

Legend:
[1] = qHTS of pediatric cancer cell lines to identify multiple opportunities for drug repurposing: Confirmatory screen for RD cells (AID 1347124);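 note: potency is the fitted concentration of half-maximal effect; cells exposed to compound for 48 h before viability readout; nearly all actives have a fitted effect of over 65% in size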
Procedure, shortened: (§1)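 Cells (500-1,000/well) rested 5 h, then received compounds for 48 h; metabolically active cells were measured by CellTiter-Glo luminescence. Final concentrations spanned up to 46 µM (MIPE, 11-point) or 0.59 nM-46 µM (NPC, 8-point) in primary screens, 11-point in follow-ups.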

[2] = qHTS of pediatric cancer cell lines to identify multiple opportunities for drug repurposing: Confirmatory screen for Rh18 cells (AID 1347125); note: nearly all actives have a fitted effect of over 55% in size
Procedure, shortened: as §1

[3] = qHTS of pediatric cancer cell lines to identify multiple opportunities for drug repurposing: Confirmatory screen for Rh30 cells (AID 1347126); note: nearly all actives have a fitted effect of over 55% in size
Procedure, shortened: as §1

[4] = qHTS of pediatric cancer cell lines to identify multiple opportunities for drug repurposing: Confirmatory screen for Saos-2 cells (AID 1347127); conditions: Saos-2 osteosarcoma cell viability; note: potency is the fitted concentration of half-maximal effect; nearly all actives have a fitted effect of over 60% in size
Procedure, shortened: as §1

[5] = qHTS of pediatric cancer cell lines to identify multiple opportunities for drug repurposing: Confirmatory screen for OHS-50 cells (AID 1347128);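 note: compound exposure lasted 48 h at 37 degrees C; nearly all actives have a fitted effect of over 55% in size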; note: potency is the fitted concentration of half-maximal effect
Procedure, shortened: as §1

[6] = test system: Zika virus NS2B-NS3 protease; test: Primary screen GU AMC qHTS for Zika virus inhibitors (AID 1347154); note: nearly all actives have a fitted effect of over 70% in size
Procedure, shortened: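 Fluorogenic AMC-substrate cleavage by noncovalent NS2B-NS3 protease complex (25 nM, pH 8.0 Tris buffer with Tween 20) followed for 15 minutes at room temperature (~20% conversion). Percent inhibition from ex340/em450 signal change, fitted by 4-parameter Hill equation.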

[7] = target: N-terminal Xaa-Pro-Lys N-methyltransferase 1 (Homo sapiens) (UniProt Q9BV86); test: qHTS Assay for Inhibitors of N-terminal methyltransferase 1 (NTMT1): LOPAC validation of the NTMT1 SAHH-coupled ThioGlo3 Assay (AID 1347143);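 note: SAH from peptide methylation measured as thiol fluorescence via SAHH coupling and ThioGlo3; nearly all actives have a fitted effect of over 70% in size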; note: potency is the fitted concentration of half-maximal effect
Chain of N-terminal Xaa-Pro-Lys N-methyltransferase 1 (Homo sapiens) (Q9BV86 whole entry, looked up): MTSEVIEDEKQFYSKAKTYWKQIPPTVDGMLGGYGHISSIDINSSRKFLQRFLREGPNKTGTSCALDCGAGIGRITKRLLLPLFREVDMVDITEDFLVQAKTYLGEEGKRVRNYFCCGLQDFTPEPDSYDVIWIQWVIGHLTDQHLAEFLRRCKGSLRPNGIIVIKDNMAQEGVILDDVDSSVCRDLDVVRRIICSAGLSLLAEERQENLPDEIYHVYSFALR
Procedure, shortened: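 NTMT1 125nM + cpds (various conc.), 1 min RT; add SAM 100uM/SAHH 10uM/ThioGlo3 15uM (addition mix). SAHH-coupled thiol detection, Ex340/Em450, t0 and 30 min RT; signal normalized to background. LOPAC 1280-cpd pilot.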

[8] = target: Furin (Homo sapiens) (UniProt P09958); test: Furin counterscreen qHTS for Zika virus inhibitors (AID 1347149); note: potency is the fitted concentration of half-maximal effect; nearly all actives have a fitted effect of over 70% in size
Chain of Furin (Homo sapiens) (P09958 whole entry, looked up): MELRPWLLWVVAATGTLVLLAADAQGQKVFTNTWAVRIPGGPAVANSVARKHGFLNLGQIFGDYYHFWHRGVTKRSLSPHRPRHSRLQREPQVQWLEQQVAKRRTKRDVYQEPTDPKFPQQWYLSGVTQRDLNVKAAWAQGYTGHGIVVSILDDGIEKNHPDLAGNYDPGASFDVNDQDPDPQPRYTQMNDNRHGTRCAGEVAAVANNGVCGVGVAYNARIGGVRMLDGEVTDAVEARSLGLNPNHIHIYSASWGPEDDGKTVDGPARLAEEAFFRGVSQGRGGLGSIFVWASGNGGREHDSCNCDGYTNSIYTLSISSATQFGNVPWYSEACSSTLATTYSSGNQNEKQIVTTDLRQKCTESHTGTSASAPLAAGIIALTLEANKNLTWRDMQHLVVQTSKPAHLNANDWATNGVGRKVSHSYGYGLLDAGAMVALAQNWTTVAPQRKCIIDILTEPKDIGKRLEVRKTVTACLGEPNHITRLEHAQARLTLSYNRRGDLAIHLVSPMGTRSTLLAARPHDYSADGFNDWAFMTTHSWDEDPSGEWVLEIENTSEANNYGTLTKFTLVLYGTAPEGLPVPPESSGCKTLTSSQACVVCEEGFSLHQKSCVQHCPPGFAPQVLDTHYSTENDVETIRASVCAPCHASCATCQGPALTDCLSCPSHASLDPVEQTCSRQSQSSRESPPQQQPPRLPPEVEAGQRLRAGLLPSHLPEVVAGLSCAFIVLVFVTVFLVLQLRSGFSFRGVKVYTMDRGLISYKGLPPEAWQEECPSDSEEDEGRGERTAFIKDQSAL
Procedure, shortened: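 Counterscreen measures cleavage of 2 microM BOC-RVRR-AMC, below its ~15 microM Km, by 5 nM full-length human furin at pH 7.0 after a 15-min compound preincubation. Inhibition derives from the 15-min fluorescence increase at 37C.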

[9] = test system: Zika virus NS2B-NS3 protease (unlinked); test: Optimization of GU AMC qHTS for Zika virus inhibitors: Unlinked NS2B-NS3 protease assay (AID 1347151); note: nearly all actives have a fitted effect of over 80% in size; note: potency is the fitted concentration of half-maximal effect
Procedure, shortened: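 In this qHTS, compounds acted on 25 nM unlinked Zika NS2B–NS3 in pH 8.0 Tris/Tween buffer. Cleavage of an AMC peptide ran 15 min at room temperature, to about 20% conversion.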

[10] = test system: Zika virus NS2B-NS3 protease (linked construct); test: Confirmatory screen NINDS AMC qHTS for Zika virus inhibitors (AID 1347152); note: nearly all actives have a fitted effect of over 70% in size; note: potency is the fitted concentration of half-maximal effect
Procedure, shortened: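 Concentration-response confirmation used the NINDS linked protease (NS2B hydrophilic domain joined to NS3 protease domain), 1 nM, with a 15-min compound preincubation. Substrate, Nle-KRR-AMC at 10 microM, was read by UV fluorescence before and after 15 min.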

[11] = test system: Zika virus NS2B-NS3 protease (unlinked complex); test: Confirmatory screen GU AMC qHTS for Zika virus inhibitors (AID 1347153); note: nearly all actives have a fitted effect of over 70% in size
Procedure, shortened: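 Unlinked NS2B-NS3 complex (25 nM) in 10 mM Tris-HCl pH 8.0, 0.01% Tween 20 preincubated 15 min with compound, then 10 microM Bz-Nle-KRR-AMC (Km 18.3 µM). Fluorescence change over 15 min, normalized, Hill-fitted.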

[12] = Confirmatory screen NINDS Rhodamine qHTS for Zika virus inhibitors (AID 1347161); note: nearly all actives have a fitted effect of over 60% in size; note: potency is the fitted concentration of half-maximal effect
Procedure, shortened: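 qHTS dose-response: 25 nM linked protease, pH 8.0 Tris/Tween buffer, cpd titration, 15 min RT preinc, 1.5 microM Rhod110 peptide, 15 min reaction (~15% conversion), Ex480/Em540; 4-parameter Hill fit.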

[13] = qHTS of pediatric cancer cell lines to identify multiple opportunities for drug repurposing: Confirmatory screen for U-2 OS cells (AID 1347122); note: nearly all actives have a fitted effect of over 65% in size
Procedure, shortened: as §1

[14] = qHTS of pediatric cancer cell lines to identify multiple opportunities for drug repurposing: Confirmatory screen for Rh41 cells (AID 1347123);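 note: 48 h compound exposure; nearly all actives have a fitted effect of over 60% in size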
Procedure, shortened: as §1

[15] = qHTS of pediatric cancer cell lines to identify multiple opportunities for drug repurposing: Confirmatory screen for SK-N-SH cells (AID 1347129);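 note: cells exposed to compound for 48 h before viability read; nearly all actives have a fitted effect of over 60% in size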
Procedure, shortened: as §1

[16] = test system: Zika virus NS2B-NS3 protease (linked); test: 384 well plate NINDS AMC confirmatory qHTS for Zika virus inhibitors (AID 1347163); conditions: Recombinant NS2B-NS3 protease, Ac-VKTGKR-AMC fluorescence; note: potency is the fitted concentration of half-maximal effect; nearly all actives have a fitted effect of over 50% in size
Procedure, shortened: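 Enzyme (5, 30 or 60 nM final) first met test compounds for ~15 min. The AMC-tagged peptide Ac-VKTGKR-AMC followed at 30 microM. Fluorescence was then recorded at 25 min and scaled against no-enzyme and no-inhibitor wells.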

COC(=O)Nc1nc2ccc(C(=O)C3CC3)cc2[nH]1
Potency [1]: 2.33 µM (active) | Potency [2]: inactive | Potency [3]: inactive | Potency [4]: 1.31 µM (active) | Potency [5]: 1.31 µM (active) | Potency [6]: inactive

Cc1cc2c(cc1Cl)N(C(=O)Nc1ccc(Oc3cccnc3C)nc1)CC2
Potency [7]: 8.91 µM (active)

O=[N+]([O-])c1ccc(CSc2ncnc3c2ncn3[C@@H]2O[C@H](CO)C(O)[C@H]2O)cc1 (some centres undefined)
Potency [7]: inactive

NC(=O)C1=CN(C2OC(COP(=O)(O)OP(=O)(O)OC[C@H]3O[C@@H](n4cnc5c(N)ncnc54)[C@H](OP(=O)(O)O)C3O)C(O)C2O)C=CC1 (some centres undefined)
Potency [7]: inactive

Nc1nc(Cl)nc2c1ncn2[C@@H]1O[C@H](CO)C(O)[C@H]1O (some centres undefined)
Potency [7]: inactive

COc1ccc(/C=C/c2nc(NCCCN(C)C)c3ccccc3n2)cc1
Potency [7]: 50.1 µM (active) | Potency [8]: 24.1 µM (active) | Potency [9]: 26.7 µM (active) | Potency [10]: inactive | outcome [11]: inactive | Potency [12]: inactive

CO/N=C(\C(=O)N[C@@H]1C(=O)N2C(C(=O)O)=C(COC(C)=O)CS[C@H]12)c1csc(N)n1 (stereo in doubt)
Potency [7]: inactive

Nc1ccc([N+](=O)[O-])cc1O
Potency [13]: inactive | Potency [14]: inactive | Potency [2]: inactive | Potency [3]: inactive | Potency [5]: inactive | Potency [15]: inactive | Potency [6]: inactive

CCOC(=O)c1ccccc1O
Potency [13]: inactive | Potency [14]: inactive | Potency [5]: inactive | Potency [15]: inactive | Potency [6]: inactive

O=C(O)CC1CCCc2ccccc2C1O (centres undefined)
Potency [7]: inactive | Potency [9]: inactive

CN=c1nc(-c2ccccc2)n(-c2ccccc2)s1
Potency [7]: 0.316 µM (active) | Potency [9]: inactive

CCC(CO)Nc1nc(NCc2ccccc2)c2ncn(C(C)C)c2n1 (centres undefined)
Potency [7]: inactive | Potency [9]: inactive

c1cnc2c(c1)ccc1cccnc12
Potency [7]: inactive | Potency [9]: inactive

S=c1[nH]c(-c2ccccc2)cn1-c1ccccc1
Potency [7]: 6.31 µM (active) | Potency [9]: 26.7 µM (active) | Potency [10]: inactive | outcome [11]: inactive

Cc1ccc(O)c(N=Nc2ccccc2)n1
Potency [7]: 50.1 µM (active) | Potency [9]: inactive | Potency [6]: inactive

COCCOc1cc2nc[nH]c(=O)c2cc1OCCOC
Potency [7]: inactive | Potency [9]: inactive

COc1ccc2c(c1)CCC1C2CC[C@@]2(C)C1CC[C@@H]2NCCCCCCN1C(=O)CCC1=O (some centres undefined)
Potency [7]: inactive | Potency [9]: inactive

NO
Potency [7]: inactive | Potency [9]: inactive

CC12C(=O)OC(=O)C1(C)C1CCC2O1 (centres undefined)
Potency [7]: inactive | Potency [9]: inactive | Potency [6]: inactive

CC(C)NC[C@@H](O)c1ccc(O)c(O)c1
Potency [7]: 50.1 µM (active) | Potency [9]: inactive

COc1cc(C(O)CO)ccc1OS(=O)(=O)O (centres undefined)
Potency [7]: inactive | Potency [9]: inactive

Oc1ccccc1O
Potency [7]: 44.7 µM (active) | Potency [9]: inactive

c1ccc(-c2ccccn2)nc1
Potency [7]: inactive | Potency [9]: inactive

O=C(O)CCCC[C@@H]1CCSS1
Potency [7]: inactive | Potency [9]: inactive

CCCCCCCCCCCCCCCCCCN(CCCCCCCCCCCCCCCCCC)CCCN(CCO)CCO
Potency [7]: inactive | Potency [9]: inactive

CC1CN(S(=O)(=O)c2cccc3cnccc23)CCN1 (centres undefined)
Potency [7]: inactive | Potency [9]: inactive

O=Nc1ccc2oc(=O)ccc2c1
Potency [7]: 4.47 µM (active) | Potency [9]: inactive

Cn1c(=O)c2[nH]c(-c3ccccc3)nc2n(C)c1=O
Potency [7]: 79.4 µM (active) | Potency [9]: 4.74 µM (active) | Potency [10]: 21.5 µM (active)

Nc1ccn([C@H]2O[C@H](CO)[C@@H](O)C2(F)F)c(=O)n1
Potency [7]: inactive | Potency [9]: inactive

O=C(CCSCc1ccco1)NNC(=O)N1Cc2ccccc2Oc2ccc(Cl)cc21
Potency [7]: inactive | Potency [9]: inactive

COc1ccccc1CNCCCCCCNCCCCCCCCNCCCCCCNCc1ccccc1OC
Potency [7]: 35.5 µM (active) | Potency [9]: inactive | Potency [6]: inactive

Brc1cc2c(cc1[C@H]1Nc3ccccc3[C@H]3C=CC[C@H]31)OCO2
Potency [7]: inactive | Potency [9]: inactive

C=C[C@H]1CN2CC[C@@H]1C[C@@H]2[C@@H](O)c1ccnc2ccc(OC)cc12
Potency [7]: 56.2 µM (active) | Potency [9]: 26.7 µM (active)

CCCC(CCC)C(=O)OC1CC2CCC(C1)[N+]2(C)C (centres undefined)
Potency [7]: inactive | Potency [9]: inactive

O=C1NC(=O)/C(=C/c2ccc(-c3ccc(F)cc3O)o2)S1
Potency [7]: 44.7 µM (active) | Potency [9]: 21.2 µM (active) | Potency [10]: inactive | outcome [11]: inactive | Potency [12]: 24.8 µM (active) | Potency [16]: 63.1 µM (active)

CCNC(=O)[C@H]1O[C@@H](n2cnc3c(N)nc(NCCc4ccc(CCC(=O)O)cc4)nc32)[C@H](O)C1O (some centres undefined)
Potency [7]: inactive | Potency [9]: inactive

CC(=O)SCC[N+](C)(C)C
Potency [7]: inactive | Potency [9]: inactive

NC[C@H]1O[C@@H](n2cnc3c(N)ncnc32)[C@H](O)[C@@H]1O
Potency [7]: inactive | Potency [9]: inactive

NCCCCC(=O)O
Potency [7]: inactive | Potency [9]: inactive

COc1cccc(C(=O)NCCN2CCN(c3ccc(Cl)cc3)CC2)c1
Potency [7]: inactive | Potency [9]: inactive

O=C1NC(O)=NC1(c1ccccc1)c1ccccc1
Potency [7]: inactive | Potency [9]: inactive

Nc1nc2ccc(Cl)cc2n2c(-c3ccccc3)nnc12
Potency [7]: inactive | Potency [9]: inactive

CC(=O)/C=C1\C(=O)N(C)c2ccccc21
Potency [7]: 28.2 µM (active) | Potency [9]: inactive

O=C(CCCCCN1CCN(c2ccccc2-c2ccccc2)CC1)NC1CCCc2ccccc21 (centres undefined)
Potency [7]: 79.4 µM (active) | Potency [9]: 23.8 µM (active)

C#C[C@]1(O)CC[C@H]2[C@@H]3CCC4=Cc5oncc5CC4(C)[C@H]3CCC21C (some centres undefined)
Potency [7]: inactive | Potency [9]: inactive

O=C(Nc1ccccc1)c1cc([N+](=O)[O-])ccc1Cl
Potency [7]: inactive | Potency [9]: inactive | Potency [6]: inactive
